Compound activity (PubChem)
CYP2C9 inh: human CYP2C9 inhibition; P11712; CYP2C9 Supersomes, luciferin-H conversion, luminescence; inhibition, % at 5 µM; hit rate 20% among 96,000;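 active means blocking of liver enzyme CYP2C9 beyond about 50% at 5 µM, limit read from the data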
CYP2C19 inh: blocks human cytochrome P450 2C19. P33261. CYP2C19 Supersomes, luciferin-H EGE luminescence, 30 min. inhibition, % at 5 µM. hit rate 21% among 96,000. AID 778;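 active means CYP2C19 inhibition above a set limit at 5 µM in the primary screen, cut at about 50% in these data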;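 further: plate controls were negative control wells for no effect and 2.5 mM tranylcypromine positive control for full effect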
CYP2C19 act: increases human CYP2C19 enzyme activity; P33261; recombinant CYP2C19, luciferin-H EGE luminescence; active compounds read high; 0 = fully inhibited enzyme, 1 = untreated enzyme; activation factor at 5 µM; 96,000 tested, under 10 active;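 active means activation factor of at least 2 at 5 µM in the primary screen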;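 further: 0 = wells with 2.5 mM tranylcypromine and 1 = vehicle-only wells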
CYP2C9 act: CYP2C9 (human) activation; hit rate 1.4% among 96,000; AID 1024; recombinant CYP2C9, luciferin-H conversion, luminescence; active compounds read high; factor 1 = untreated enzyme, 0 = blocked; P11712; activation factor at 5 µM;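 active means activation factor of 2 or more for CYP2C9 at a 5 µM dose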;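 further: 0 = sulfaphenazole-blocked wells and 1 = vehicle-only wells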
Cav32 inh: human Cav3.2 channel inhibition, primary screen; Cav3.2-expressing cells, Fluo-4 calcium fluorescence FDSS; active compounds read low; O95180; B-score at 10 µM; hit rate 4% among 100,000;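 active means single-dose well whose peak fluorescence ratio is a statistical outlier from its plate by either plate-standardised score or position-corrected B-score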
Target sequence (O95180 whole entry, looked up): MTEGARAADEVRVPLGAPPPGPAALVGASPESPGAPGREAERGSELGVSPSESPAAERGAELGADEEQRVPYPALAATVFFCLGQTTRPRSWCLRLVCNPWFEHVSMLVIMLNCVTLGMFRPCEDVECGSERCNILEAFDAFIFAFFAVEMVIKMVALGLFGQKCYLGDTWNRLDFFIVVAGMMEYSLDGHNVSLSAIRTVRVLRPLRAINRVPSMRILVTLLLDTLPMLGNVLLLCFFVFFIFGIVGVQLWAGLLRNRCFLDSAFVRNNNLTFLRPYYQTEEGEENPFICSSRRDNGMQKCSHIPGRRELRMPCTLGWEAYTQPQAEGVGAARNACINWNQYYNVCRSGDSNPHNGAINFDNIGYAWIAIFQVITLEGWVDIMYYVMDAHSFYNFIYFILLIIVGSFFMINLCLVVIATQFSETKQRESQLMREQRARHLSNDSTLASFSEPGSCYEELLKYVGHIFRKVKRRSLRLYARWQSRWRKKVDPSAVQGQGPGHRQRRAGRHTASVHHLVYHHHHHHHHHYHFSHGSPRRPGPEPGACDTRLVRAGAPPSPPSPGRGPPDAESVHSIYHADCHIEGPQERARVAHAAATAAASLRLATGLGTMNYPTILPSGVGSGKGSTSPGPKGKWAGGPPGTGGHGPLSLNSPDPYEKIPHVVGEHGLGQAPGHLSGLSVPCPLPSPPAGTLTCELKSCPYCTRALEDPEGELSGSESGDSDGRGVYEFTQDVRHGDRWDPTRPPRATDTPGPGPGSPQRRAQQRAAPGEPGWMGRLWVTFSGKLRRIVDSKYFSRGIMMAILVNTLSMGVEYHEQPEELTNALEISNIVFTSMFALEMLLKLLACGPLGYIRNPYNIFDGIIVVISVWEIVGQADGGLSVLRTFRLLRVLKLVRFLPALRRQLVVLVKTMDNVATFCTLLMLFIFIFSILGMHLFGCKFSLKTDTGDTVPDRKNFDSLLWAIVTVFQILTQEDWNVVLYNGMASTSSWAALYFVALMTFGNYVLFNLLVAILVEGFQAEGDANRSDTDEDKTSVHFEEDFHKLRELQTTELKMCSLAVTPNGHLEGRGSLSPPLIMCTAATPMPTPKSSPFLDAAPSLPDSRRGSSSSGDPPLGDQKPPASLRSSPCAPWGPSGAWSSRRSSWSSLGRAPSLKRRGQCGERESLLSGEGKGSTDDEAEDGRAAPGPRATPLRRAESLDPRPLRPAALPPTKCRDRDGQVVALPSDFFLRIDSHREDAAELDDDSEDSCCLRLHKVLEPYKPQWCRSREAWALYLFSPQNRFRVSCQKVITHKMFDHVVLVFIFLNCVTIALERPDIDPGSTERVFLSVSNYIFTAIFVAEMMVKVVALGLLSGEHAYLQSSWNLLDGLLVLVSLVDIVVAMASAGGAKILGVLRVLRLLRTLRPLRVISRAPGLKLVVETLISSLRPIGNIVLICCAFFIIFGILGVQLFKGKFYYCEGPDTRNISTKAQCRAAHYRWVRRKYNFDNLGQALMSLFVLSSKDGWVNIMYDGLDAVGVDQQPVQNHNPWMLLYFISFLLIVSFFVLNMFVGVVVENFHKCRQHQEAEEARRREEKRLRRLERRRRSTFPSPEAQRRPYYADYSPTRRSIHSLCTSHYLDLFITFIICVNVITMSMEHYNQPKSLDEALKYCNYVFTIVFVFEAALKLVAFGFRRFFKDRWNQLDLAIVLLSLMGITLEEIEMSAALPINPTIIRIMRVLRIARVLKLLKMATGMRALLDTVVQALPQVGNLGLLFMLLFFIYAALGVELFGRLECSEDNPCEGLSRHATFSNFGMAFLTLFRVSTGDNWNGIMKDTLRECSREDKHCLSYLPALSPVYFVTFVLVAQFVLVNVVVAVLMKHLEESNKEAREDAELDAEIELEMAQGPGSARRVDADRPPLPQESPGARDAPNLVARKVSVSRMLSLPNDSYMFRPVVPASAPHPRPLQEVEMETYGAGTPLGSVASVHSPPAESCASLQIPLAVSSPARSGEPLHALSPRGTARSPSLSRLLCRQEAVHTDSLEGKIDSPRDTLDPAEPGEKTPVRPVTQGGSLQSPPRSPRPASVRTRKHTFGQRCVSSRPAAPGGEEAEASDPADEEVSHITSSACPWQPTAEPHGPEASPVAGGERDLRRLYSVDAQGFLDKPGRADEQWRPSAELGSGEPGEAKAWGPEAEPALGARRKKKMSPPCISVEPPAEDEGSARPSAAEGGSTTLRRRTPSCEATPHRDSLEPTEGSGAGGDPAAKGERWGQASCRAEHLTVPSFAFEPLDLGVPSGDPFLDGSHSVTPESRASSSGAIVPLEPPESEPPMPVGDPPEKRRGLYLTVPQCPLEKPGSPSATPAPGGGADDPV
* marks the source's active call; other numbers are inactive results; . = no result given. Sampled rows, rich in hits. Any-hit rate of the full collection: about 27%.

SMILES	CYP2C9 inh	CYP2C19 inh	CYP2C19 act	CYP2C9 act	Cav32 inh
COc1ccc(S(=O)(=O)Nc2nnc(CC(C)C)s2)cc1	63*	-2	1	0.4	-0.71
COCCn1c(C)cc(C(=O)COC(=O)CCc2ccc(S(=O)(=O)N3CCOCC3)cc2)c1C	-6	0	1	1.1	0.73
COc1ccc(C2C=C(c3ccc(C)c(C)c3)Nc3ncnn32)c(OC)c1OC (stereo unspecified)	92*	96*	0	0.1	-1.1
CCN1CCN(C(=O)c2ccccc2N(Cc2ccccc2)S(=O)(=O)c2ccc(C)cc2)CC1	33	72*	0.3	0.7	-0.1
CCOC(=O)/C=C/S(=O)(=O)c1ccc(NC(C)=O)cc1	26	9	0.9	0.7	0.71
O=C(CSCc1cnn(-c2ccccc2)c1-n1cccc1)NCCN1CCOCC1	46	32	0.7	0.5	0.53
COc1ccc(CC(=O)n2nc(-c3ccccc3)nc2NCc2ccco2)cc1	56*	24	0.8	0.4	.
CC(C)CNS(=O)(=O)c1ccc(CCC(=O)N2CCN(Cc3ccc4c(c3)OCO4)CC2)cc1	.	.	.	.	0.13
Oc1ccc2[nH]cnc2c1CN1CCCCC1	-15	9	0.9	1.1	0.65
O=C(CSc1nnc(-c2ccco2)n1-c1ccccc1)N1CCOCC1	-14	-7	1.1	1.1	0.0088
COC(=O)c1oc2ccc(Br)cc2c1NC(=O)CCCN1C(=O)c2ccccc2C1=O	64*	43	0.6	0.4	-0.31
COc1ccc(C)cc1NC(=O)CSc1nnc(COc2ccc(C)cc2)n1Cc1ccco1	10	6	0.9	0.9	-4
c1ccc(CNc2ccc3ccccc3n2)nc1	-13	75*	0.2	1.1	-0.41
COc1cccc(NC(=O)N(CCCN2CCOCC2)C(C)c2cc3ccccc3o2)c1 (stereo unspecified)	52*	46	0.5	0.5	0.13
CCOc1cc(-c2c(C)c(CC)nc(N)c2C#N)ccc1O	23	63*	0.4	0.8	-0.67
O=C1COc2ccccc2N1Cc1ccccc1Cl	22	80*	0.2	0.8	-1.8
Cc1nc(N)c(C#N)c(-c2ccccc2Cl)c1C	-29	10	0.9	1.3	0.87
Cc1cc2nc(-c3ccc(SCC(=O)N4CCN(C(=O)c5ccco5)CC4)nc3)[nH]c2cc1C	84*	72*	0.3	0.2	-1.5
CC1=C(C(=O)Nc2cc(C)ccc2C)C(c2cccs2)NC(=S)N1 (stereo unspecified)	22	1	1	0.8	0.06
COc1ccc(C2CC(c3ccc(Br)cc3)Nc3nc(N)nn32)cc1 (stereo unspecified)	51*	22	0.8	0.5	-0.67
COC(=O)[C@H](CCSC)NC(=O)Nc1ccc(C)c(C)c1	22	62*	0.4	0.8	-0.028
OCCN1CCN(c2ncnc3ccc(Br)cc23)CC1	-1	-9	1.1	1	.
COc1ccc(C(c2nnnn2C2CCCCC2)N2CCN(c3ccccc3)CC2)cc1 (stereo unspecified)	75*	72*	0.3	0.3	.
CN1[C@@H]2CC[C@H]1CC(OC(=O)C(CO)c1ccccc1)C2 (stereo partly specified)	.	.	.	.	-0.047
Cc1cc(Nc2ccccc2F)n2ncnc2n1	4	-3	1	1	-0.45
SMILES	CYP2C9 inh	CYP2C19 inh	CYP2C19 act	CYP2C9 act	Cav32 inh
Cc1cc(Cl)c(OCCN2C(=O)NC(C)(C)C2=O)c(Br)c1	14	98*	0	0.9	1.1
Brc1cccc(/C=N\n2cnnc2)c1	8	38	0.6	0.9	-0.39
Cc1ccc(C=Nc2ccc(N(C)C)cc2)o1	44	52*	0.5	0.6	-1.5
COc1ccc(CC2CCOC2=O)cc1 (stereo unspecified)	3	76*	0.2	1	0.34
CCOC(=O)N1CCN(c2cc3[nH]c(=S)[nH]c3cc2F)CC1	-9	15	0.8	1.1	-1.6
C=CCN1CC(c2nc3ccccc3n2CCOc2ccccc2)CC1=O (stereo unspecified)	73*	60*	0.4	0.3	-0.61
CN(C)S(=O)(=O)Oc1cccc(C(=O)Nc2cccc(Cl)c2)c1	82*	70*	0.3	0.2	-3.1
COCc1nnc(NC(=O)CC(C)C)s1	.	.	.	.	-1.2
CCCc1[nH]nc2c1C(c1ccccc1OC)C(C#N)=C(N)O2 (stereo unspecified)	17	28	0.7	0.8	0.68
Cc1cc(C)n(-c2nnc3n2N=C(c2ccccc2)CS3)n1	23	51*	0.5	0.8	0.025
COc1ccc(NC(=O)C(NC(=O)c2ccccc2)C(C)C)cc1 (stereo unspecified)	11	12	0.9	0.9	0.43
CCCCc1cc(=O)oc2cc(C)cc(OC(C)C(=O)O)c12 (stereo unspecified)	22	-1	1	0.8	.
Cc1cccc(NC(=O)c2cccc(Cn3cc(Br)c([N+](=O)[O-])n3)c2)c1C	8	7	0.9	0.9	0.46
CCCCC(=O)Nc1nc(C)c(-c2csc(Nc3cc(Cl)ccc3OC)n2)s1	33	6	0.9	0.7	0.25
CCc1c(C(=O)Nc2ncn(Cc3cccc(C)c3)n2)csc1C	.	.	.	.	-0.92
COc1ccc(N(Cc2cc3ccc(C)cc3[nH]c2=O)C(C)=O)cc1	24	10	0.9	0.8	0.47
CC(C)(NC(=O)N1CCOCC1)c1cccc(C(C)(C)NC(=O)N2CCOCC2)c1	.	.	.	.	-0.86
CCOc1cc(C(=S)N2CCCCC2)ccc1OS(=O)(=O)c1ccc(Cl)cc1	81*	72*	0.3	0.2	-5*
CCOC(=O)/C(N=O)=C(\O)C1CCN(C(=O)OCC)CC1	11	8	0.9	0.9	0.17
O=C1CC(c2ccncc2)c2cc3c(cc2N1)OCO3 (stereo unspecified)	68*	48	0.5	0.3	0.39
CCc1cccc(CC)c1NC(=O)C1CC(=O)N(c2ccc3c(c2)OCCO3)C1 (stereo unspecified)	89*	74*	0.3	0.1	-1.1
CCOC(=O)Nc1sc2c(c1C#N)CCC(C)C2 (stereo unspecified)	.	.	.	.	1.3
COc1cccc2cc(C(=O)N3CCN(c4ccc(C)cc4C)CC3)c(=O)oc12	20	17	0.8	0.8	-3
Clc1ccc(C2=Nn3c(nnc3-c3n[nH]c4c3CCC4)SC2)cc1Cl	.	.	.	.	-3.4
COc1cc(/C=N\NC(=O)c2ccc(Cn3nc([N+](=O)[O-])c(Cl)c3C)o2)ccc1O	24	65*	0.3	0.8	.
COc1ccc(/C=C(/C#N)S(=O)(=O)c2ccc(C)cc2)cc1	-44	42	0.6	1.4	-1.7
CN(C(=O)CSc1nc2ccccc2n1CCc1ccccc1)C1CCS(=O)(=O)C1 (stereo unspecified)	6	68*	0.3	0.9	-0.15
O=C(CSc1nnc(CNc2ccc(F)cc2)n1Cc1ccccc1)NCc1ccco1	53*	54*	0.5	0.5	-3.6
CN(C[C@@H](Cc1cccc2ccccc12)N(C[C@H](Cc1ccccc1)N(CCc1ccccc1)N=O)N=O)N=O	.	.	.	.	-0.99
